Source: PubChem (National Center for Advancing Translational Sciences (NCATS))
FLuc inh-1: Photinus pyralis luciferase inhibition | P08659 | purified P. pyralis luciferase, luminescence, biochemical | Potency, µM (titrated, usually from 115 µM), actives largely listed as inhibitors | 76,000 tested, 2.5% active | AID 1347043; further: on the % scale 0 is the no-effect control and ±100 the full control effect; nearly all actives have a fitted effect of over 65% in size
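Purified 10nM P. pyralis luciferase with 10uM D-luciferin and 10uM ATP in 50mM Tris acetate pH 7.5, 10mM Mg acetate, 0.01% Tween-20, 0.05% BSA. qHTS titration; luminescence read by CCD imager.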
3T3 cytotox: NIH 3T3 cell cytotoxicity | Potency, µM (top dose mostly 96.7 µM), inactives show at the highest dose activity change, negative = cytotoxicity, hits mostly inhibitors | 94,000 tested, 4.3% active | NIH 3T3 viability, CellTiter-Glo ATP luminescence, 48-72 h; further: on the % scale 0 is the no-effect control and ±100 the full control effect; nearly all actives have a fitted effect of over 55% in size
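Mouse fibroblast NIH 3T3 cells, 400 per well, received compound via pintool and were incubated for 48 or 72 hr prior to CellTiter-Glo ATP luminescence measurement.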
hNpr1 antagonist: human Npr1 receptor antagonism | HEK293 hNpr1 GloSensor cGMP, ANP-stimulated luminescence | P16066 | Potency, µM (highest dose often 46.3 µM), without a hit: top-dose activity change, negative = inhibition, most hits filed as inhibitors | 76,000 tested, 1.6% active; calls by dose curve; further: on the % scale 0 is the no-effect control and ±100 the full control effect; nearly all actives have a fitted effect of over 60% in size
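HEK293 cells stably expressing human Npr1 and cGMP GloSensor pGS-40F, loaded 2 h with 2% GloSensor reagent, given compound 30 min at room temperature. Luminescence read before and 20 min after 0.1 nM hNppA.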
GPT2 inhibitor: inhibitors of human GPT2 alanine aminotransferase. Recombinant GPT2, coupled pyruvate oxidase/HRP Amplex Red fluorescence. Potency, µM (highest dose often 57.7 µM), for inactives: at the highest dose activity change, negative = inhibition, hits mostly inhibitors. 100,000 tested, 0.25% active; further: on the % scale 0 is the no-effect control and ±100 the full control effect; nearly all actives have a fitted effect of over 60% in size
Target sequence (Q8TD30 whole entry, looked up): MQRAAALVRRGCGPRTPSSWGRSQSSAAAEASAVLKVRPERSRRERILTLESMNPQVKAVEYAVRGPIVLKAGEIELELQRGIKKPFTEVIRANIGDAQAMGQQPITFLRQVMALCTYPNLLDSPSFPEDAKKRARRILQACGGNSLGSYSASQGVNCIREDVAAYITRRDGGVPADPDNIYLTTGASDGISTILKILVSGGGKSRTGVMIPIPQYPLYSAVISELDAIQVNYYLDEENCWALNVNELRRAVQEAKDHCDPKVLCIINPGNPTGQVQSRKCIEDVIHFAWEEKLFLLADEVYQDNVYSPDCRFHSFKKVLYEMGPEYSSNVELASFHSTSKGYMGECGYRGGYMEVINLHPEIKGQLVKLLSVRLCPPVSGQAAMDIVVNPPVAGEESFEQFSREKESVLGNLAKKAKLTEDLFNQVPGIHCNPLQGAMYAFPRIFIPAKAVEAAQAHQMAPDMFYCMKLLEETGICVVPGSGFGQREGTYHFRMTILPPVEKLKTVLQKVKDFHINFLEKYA
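Inhibition is scored from Amplex Red fluorescence generated when pyruvate oxidase and HRP act on pyruvate released by GPT2. Reactions contain 10ng/uL enzyme, 250uM a-KG and 2mM L-alanine and run 30 min at room temperature.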
HEK293 tox: HEK 293 cell cytotoxicity. HEK 293 viability, ATP luminescence (CellTiter-Glo), 48-72 h. Potency, µM (highest dose often 115 µM), for inactives: at the top dose activity change, negative = cytotoxicity, usual class: inhibitors. 94,000 tested, 6.6% active; further: on the % scale 0 is the no-effect control and ±100 the full control effect; nearly all actives have a fitted effect of over 60% in size
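Viability of HEK 293 cells, plated at 250 cells/well, was judged by cellular ATP after compound treatment for 48 or 72 hr. Luminescence was imaged 10 min after CellTiter-Glo addition at room temperature.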
FLuc SDR no ATP: firefly luciferase binding stabilization, ATP absent. shares compounds with FLuc inh-1. Purified FLuc-C-HiBiT, Nano-Glo HiBiT luminescence, no ATP. Potency, µM (top dose mostly 32.7 µM), for inactives: at the top dose activation (signal gain), hits mostly activators. 1,300 tested, 7.8% active. AID 1963318; further: nearly all actives have a fitted effect of over 55% in size
FLuc SDR ATP: firefly luciferase binding stabilization, ATP added. shares compounds with FLuc inh-1. purified FLuc-C-HiBiT + ATP, HiBiT complementation luminescence. Potency, µM (series often up to 32.7 µM), without a hit: at the top dose activation (gain of signal), actives largely listed as activators. 1,300 tested, 8.7% active. AID 1963319;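 further: signal reports ligand binding via conformational change of the enzyme rather than luciferase catalysis; % of control where 0% means no effect; nearly all actives have a fitted effect of over 55% in size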
FLuc inh-2: firefly luciferase enzyme inhibition; shares compounds with FLuc inh-1; purified FLuc-C-HiBiT enzyme, luciferin luminescence; Potency, µM (top dose mostly 32.7 µM), without a hit: at the top dose activity change, negative = inhibition, most hits filed as inhibitors; 1,300 tested, 42% active; AID 1963320; further: on the % scale 0 is the no-effect control and ±100 the full control effect; nearly all actives have a fitted effect of over 70% in size
Active calls of the source: *; [ ] = dose if it differs, or a comment. Hits are enriched below; roughly 10% of the tested compounds scored in any of these assays. Unless noted, the call rests on the fitted dose curve; in most records, active means well fitted curve in the direction sought with a large enough effect; inconclusive means small, poorly fitted or top-dose-only effect, or another doubt; inactive means no such curve, though single readings can be large; an effect the other way counts as inactive or inconclusive. Potency means the concentration at half of the fitted maximal effect.

What do the screens show for `CC(=O)Nc1ccc(CN2CCCCC23Cc2ccccc2CN(C(C)=O)C3)cc1` (centres undefined)?
3T3 cytotox: -1.6%; GPT2 inhibitor: inactive; HEK293 tox: -3.1%

What do the screens show for `CN(Cc1cccnc1)c1ccc(-c2nc(COc3ccccc3)no2)cn1`?
FLuc inh-1: 7.94µM*; 3T3 cytotox: inconclusive; hNpr1 antagonist: 10µM*; GPT2 inhibitor: -6.5%; HEK293 tox: 25.1µM*; FLuc SDR no ATP: 18.5%; FLuc SDR ATP: 17.6%; FLuc inh-2: inconclusive

How did Cn1cc(CN2CCOc3cc([S+](=O)([O-])Nc4ccccc4)ccc3C2)cn1 do in these assays?
FLuc inh-1: inactive; 3T3 cytotox: -20.6%[138 µM]; hNpr1 antagonist: -6.6%[70.6 µM]; GPT2 inhibitor: 2.5%[88.5 µM]; HEK293 tox: inconclusive

What do the screens show for `CC1=C[C@@H](CNC(=O)CCC(=O)O)[C@H](C(C)C)C[C@H]1Cc1nc2ccc(Cl)cc2[nH]1`?
FLuc inh-1: inactive; 3T3 cytotox: -24.7%[174 µM]; hNpr1 antagonist: 1.0%[70.6 µM]; GPT2 inhibitor: 2.0%[88.5 µM]; HEK293 tox: -23.0%[172 µM]

Results for Cc1cccc(OCCn2nnc3sc4c(c3c2=O)CCCC4)c1 ?
FLuc SDR no ATP: 7.5%; FLuc SDR ATP: 5.2%; FLuc inh-2: inconclusive

How did COCC(=O)NC1CCC12CCN(S(=O)(=O)c1ccc3c(c1)OCCO3)CC2 (centres undefined) do in these assays?
3T3 cytotox: -14.9%; GPT2 inhibitor: 1.4%; HEK293 tox: -6.4%

What do the screens show for `CCN1C(=O)C2(CCN(C(=O)c3ccc(OC(C)C)cc3)CC2)c2ccccc21`?
FLuc inh-1: inactive; 3T3 cytotox: -26.7%; hNpr1 antagonist: -1.0%; GPT2 inhibitor: inactive; HEK293 tox: inconclusive

Results for CCc1cccc(NC(=O)Cn2c(-c3ccc(F)cc3)nc(C)c(CCO)c2=O)c1 ?
FLuc inh-1: inactive; 3T3 cytotox: inconclusive; hNpr1 antagonist: -11.2%; GPT2 inhibitor: inactive; HEK293 tox: inconclusive

How did O=C(Nc1ccc(F)cc1)C1CCN(C(=O)c2ncn3c2COC(c2ccccc2)C3)CC1 (centres undefined) do in these assays?
FLuc inh-1: 1.58µM*; 3T3 cytotox: -31.4%; hNpr1 antagonist: inconclusive; GPT2 inhibitor: 2.5%; HEK293 tox: -29.5%; FLuc SDR no ATP: 9.3%; FLuc SDR ATP: 1.11µM*; FLuc inh-2: 1.76µM*

What do the screens show for `OC[C@@H]1O[C@H](CNCc2ccc(F)cc2)[C@H](N2CCN(c3ccccc3)CC2)[C@@H]1O`?
FLuc inh-1: inactive; 3T3 cytotox: -16.2%; hNpr1 antagonist: 3.4%; GPT2 inhibitor: inactive; HEK293 tox: inconclusive

Results for O=C(Nc1ccc(F)cc1)c1nc2sccn2c1-c1ccc(C(F)(F)F)cc1 ?
3T3 cytotox: inconclusive; GPT2 inhibitor: -21.4%; HEK293 tox: inconclusive

What do the screens show for `c1coc(-c2nc3nccc(-c4ccc5c(c4)OCCCO5)n3n2)c1`?
FLuc inh-1: 1.26µM*; 3T3 cytotox: inconclusive; hNpr1 antagonist: inconclusive; GPT2 inhibitor: inactive; HEK293 tox: inconclusive; FLuc SDR no ATP: inconclusive; FLuc SDR ATP: inconclusive; FLuc inh-2: 1.76µM*

How did CC(=O)N1CCN(c2nc(-c3c(C)noc3C)cc3c2cc(-c2ccccc2)n3C)CC1 do in these assays?
FLuc inh-1: inactive; 3T3 cytotox: inconclusive; hNpr1 antagonist: -8.2%[70.6 µM]; GPT2 inhibitor: inactive; HEK293 tox: inconclusive
